Here are results for 46 molecules from PubChem BioAssay AID1508642 (National Center for Advancing Translational Sciences (NCATS), 2021).

About 200 (0.47%) of roughly 43,000 compounds were called active. Where a call stands in place of a potency, no number is given. Another 12% or so got no clear call; they are omitted. The sample holds actives, similar compounds and a random draw of the others, so the mix is not that of the screen. Calls follow the shape of the dose curve; as a rule, active = well fitted cell-killing curve with a large enough effect; inconclusive = small, poorly fitted or top-dose-only effect, or effect the other way; inactive = flat fitted curve, though single readings scatter.
Potency is read from the fitted curve at half-maximal effect.

This assay in a line: Cell viability qHTS assay in S16 Pmp22-F2sN cells. Also: nearly all actives have a fitted effect of over 65% in size. The note with it: S16 Pmp22-F2sN Schwann cells (luciferase reporters placed in the Pmp22 gene) viability, CellTiter-Glo, 24 h; series mostly up to 57.5 µM. From the text:
Assay Provider: Jim Inglese Ph.D. National Center for Advancing Translational Science, National Institutes of Health, Rockville, MD CMT is a heterogeneous group of neurological disorders that affect approximately 1 in 2,500 people. In particular, the most common form of CMT, CMT1A is genetically linked to the duplication of the PMP22 gene which leads to Schwann cell overexpression, thus manifesting itself as a typical case of dose-sensitive diseases. To identify small molecule compounds that can mediate the expression of PMP22 we developed a phenotypic assay screening strategy by utilizing genome editing techniques to construct Schwann cell lines containing novel reporter technology to monitor the transcriptional or translational regulation of PMP22. For high sensitivity we use a bioluminescent reporter system embedded in the 3' UTR of the PMP22 gene (S16(c9) Pmp22-F2sN) to identify compounds that inhibit gene expression. […] We can further discriminate the effect of all transcriptionally active molecules on PMP22 translation or stability with an assay that incorporates a short NLuc peptide (HiBiT) at the C-terminus of expressed PMP22 (S16(f8) PMP22-HiBiT) allowing alpha complementation and luminescence detection of membrane-associated PMP22 protein. These assays were screened against the NCATS Sytravon Library Collection. Miniaturization of these assays to 1536-well plate format for quantitative high throughput screening (qHTS) yielded rich data sets immediately from the qHTS assay (S16(c9) Pmp22-F2sN), when compared with data from a cell viability assay (Cell TiterGlo) to identify compounds that decreased the output signals through cellular toxicity to streamline the selection process of actives for subsequent characterization using the HiBiT assay (S16(f8) PMP22-HiBiT).
Cell viability assay in S16 Pmp22-F2sN cells PROTOCOL TABLE (format as described by Inglese J, Shamu CE and Guy RK. 2007) SEQUENCE No. (e.g., 1, 2, 3, etc.); […] (e.g., Cells, Incubation, Reagent, etc.); VALUE and DESCRIPTION. 1. Cells. Add 500-1,000 cells in 4 uL in growth media (DMEM High Glucose, No Phenol Red media + 10% heat-inactivated FBS + 1% Pen/Strep supplemented media) per well into Greiner 1536-well white/solid bottom high base, TC-treated plates. 2. Compounds. Library compounds and controls added at 23nL per well, transferred by Pin Tool. 3. Incubation. Incubate plates at 37C, 5% CO2, 95% RH for 24 h. 4. Reagent. Add 3uL CellTiter-Glo per well of Greiner 1536-well plates. 5. Incubation. Incubate plates at room temperature for 15 min., protect from light. 6. Detector. FLuc luminescence measured using CCD-based camera (Viewlux). NOTES (numbers refer to Sequence numbers above; values are from representative experiments) 6. Luminescence Read: Clear filter; Exposure = 1 sec, Gain = High, Speed = Slow, Binning = 2X REFERENCES: 1. Inglese J, Shamu CE and Guy RK, Reporting data from high throughput screening of small molecule libraries, Nature Chemical Biology, 2007, 3(8): 438-441. doi.org/10.1038/nchembio0807-438 2. Yasgar A, Shinn P, Jadhav A, Auld DS, Michael S, Zheng W, Austin CP, Inglese J and Simeonov A, Compound Management for Quantitative High-Throughput Screening. J. Assoc. Lab. Auto., 2008, 13: 79-89. doi: 10.1016/j.jala.2007.12.004
A general note: In qHTS, concentration-response curves come from the screen itself.
Consider `Cc1c(Cl)cccc1NC(=O)CCS(=O)(=O)c1ccc2c(c1)oc(=O)n2C`, for which the Potency entry is “inactive”. Under `Cc1c(CNC2CCCCC2)c(C(=O)O)c(C)n1Cc1cccc(Cl)c1` stands “inactive”. As to `CCOC(=O)c1ccc(NC(=O)Cn2cc(S(=O)(=O)Cc3ccccc3F)c3ccccc32)cc1`, the Potency result was “inactive”. On to `Cc1ccc(CSc2oc(-c3cccs3)nc2S(=O)(=O)c2ccc(C)cc2)cc1`, for which the Potency result was “inactive”. As for `Cc1nnc(SCc2cc(=O)c3cc(F)ccc3[nH]2)n1C`, the Potency entry is “inactive”. For `COc1ccc(OC)c(CNC(=O)CN2C(=O)CCn3nc(-c4cn(C)c5ccccc45)cc32)c1`, the Potency result is “inactive”. As for `COc1ccc(Cl)cc1NC(=O)CCn1c(=O)c2cccn2c2ccccc21`, the Potency entry was “inactive”. Regarding `Cc1ccc2nc(COc3ccccc3NC(=O)Nc3ccc(F)c(Cl)c3)cc(=O)n2c1`, the Potency result was “inactive”. As for `CCOc1ccc(N(Cc2ccccc2)C(=O)c2nc(S(C)(=O)=O)ncc2Cl)cc1`, the Potency was 3.55 µM (active). `Cc1ccc(CN2CCc3nc(N4CCN(C)CC4)ncc3C2)cc1`: the Potency entry is “inactive”. Take `COc1cccc2cc(-c3nc(Cl)c4c5c(sc4n3)CC(C)CC5)c(=O)oc12` (stereo unspecified): the Potency result is “inactive”.

For the molecule `COc1ccc(Cl)cc1NC(=O)c1sc2nc3c(cc2c1N)CN(C)CC3`, the Potency entry was “inactive”. Turning to `COc1cn(CC(=O)Nc2cccc(C)c2C)c(CN2CCCCC2)cc1=O`, the Potency entry is “inactive”. Under `Cc1cccc(-n2ncc(C(=O)N3CCc4ccccc4C3)c2C2CCN(C(=O)OC(C)(C)C)CC2)c1` stands “inactive”; under `Cc1ccccc1NC(=O)Cn1c(=O)n(Cc2ccco2)c(=O)c2ccc(C(=O)NC3CCCC3)cc21`, “inactive”; under `COc1ccc(N2CCN(c3nc(-c4ccccc4F)nc4ccccc34)CC2)cc1`, “inactive”. In the case of `COc1cc(C(=O)NCC(c2ccc(Cl)cc2)N2CCOCC2)cc(OC)c1OC` (stereo unspecified), the Potency result was “inactive”. With `COc1c(Cl)cc(Cl)cc1C(=O)Nc1cccc2cccnc12`, the Potency entry is “inactive”. With `CCC(=O)N1CCc2cc(S(=O)(=O)NC(C(=O)Nc3ccc(C(C)=O)cc3)C(C)C)ccc21` (stereo unspecified), the Potency entry was “inactive”. As for `Cc1ccc(NC(=O)Cn2nnc3sc4c(c3c2=O)CCC(C)C4)cc1` (stereo unspecified), the Potency entry was “inactive”. On to `COC(=O)c1ccc(NC(=O)CSc2n[nH]c(-c3ccccc3)n2)cc1`, for which the Potency result is “inactive”. On to `CCN(Cc1ccccc1)S(=O)(=O)c1ccc2c(c1)CCCN2C(C)=O`, for which the Potency result is “inactive”.

As for `Cc1ccc2nc(CN3CCN(S(=O)(=O)c4ccc(C)c(C)c4)CC3)oc2c1`, the Potency entry was “inactive”. Under `Cn1c(=O)[nH]c(=O)c2c1nc(NCCc1ccccc1)n2Cc1ccc(F)cc1` stands “inactive”; under `Cc1cccc(N2CCN(C(=O)c3cnc(N4CCCC4)nc3C)CC2)c1C`, “inactive”; under `COCCN(Cc1ccco1)C(=O)Cn1ncc2c([nH]c3ccccc32)c1=O`, “inactive”.

With `CCOc1ccccc1NC(=O)Cn1c(=O)n(Cc2ccccc2)c(=O)c2c(C)c(C(=O)N(C)C)sc21`, the Potency result is “inactive”. In the case of `CC(C)(C)c1ccc(S(=O)(=O)N2CCN(C(=O)c3cc(-c4ccc(Br)cc4)n[nH]3)CC2)cc1`, the Potency entry was “inactive”. Under `O=C(NCCc1ccc(Cl)cc1)c1ccc2c(c1)N(Cc1ccc(F)cc1)C(=O)CS2` stands “inactive”. Consider `CC(C)Oc1ccc(CNC(=O)C2CCN(c3nc4ccccc4n(C)c3=O)CC2)cc1`, for which the Potency result is “inactive”. For `Cc1ccc2c(=O)c(C(=O)c3cccc(Cl)c3)cn(CC(=O)NCc3ccccc3)c2n1` the value was 10 µM (active).

With `CCCCS(=O)(=O)c1oc(-c2cccs2)nc1S(=O)(=O)c1ccccc1`, the Potency is 2.51 µM (active). Turning to `CC(C)S(=O)(=O)c1oc(-c2ccc(F)cc2)nc1S(=O)(=O)c1ccc(F)cc1`, the Potency was 3.16 µM (active). As to `CCNS(=O)(=O)c1ccc(NC(=O)CSc2nc(-c3ccco3)cc(C(F)(F)F)n2)cc1`, the Potency entry was “inactive”.

Regarding `COc1ccc(NC(=O)CN2C(=O)COc3ccc(S(=O)(=O)N4CCOCC4)cc32)cc1`, the Potency entry was “inactive”. Turning to `COc1cc(OC)c(NC(=O)c2cc(S(=O)(=O)N3CCCC3)cn2C)cc1Cl`, the Potency entry is “inactive”. Under `COc1cccc(N2CCN(S(=O)(=O)c3ccc4c(c3)CCCN4C(C)=O)CC2)c1` stands “inactive”; under `CCc1nn(CC(=O)N2CCN(c3ccc(Cl)cc3)CC2)c(=O)c2cc3occc3n12`, “inactive”; under `CCOc1ccc(-c2cc3nc(C4CCN(C(=O)OC(C)(C)C)CC4)c(C(=O)Nc4ccc(C(=O)OC)cc4)cn3n2)cc1`, “inactive”. Regarding `CC(=O)N1CCCc2cc(S(=O)(=O)N3CCCC(C(=O)NCc4ccc(Cl)cc4)C3)ccc21` (stereo unspecified), the Potency result was “inactive”. Consider `Cc1c(C)n(Cc2ccc(Cl)cc2)c2ccc(C(=O)NCCc3ccc(S(N)(=O)=O)cc3)cc12`, for which the Potency entry is “inactive”.

Consider `Cc1cccc(OCC(=O)N(Cc2ccc(C(C)C)cc2)Cc2ccco2)c1C`, for which the Potency entry was “inactive”.

`COc1ccc(CN2CCc3nc(Nc4ccccc4)ncc3C2)c(OC)c1OC`: the Potency entry was “inactive”. As for `COc1ccc(NC(=O)c2sc3nc(-c4cc5cccc(OC)c5oc4=O)[nH]c(=O)c3c2C)cc1`, the Potency result is “inactive”. With `COc1cccc(C(=O)NCc2ccc3c(c2)CCN3C(=O)c2ccncc2)c1`, the Potency entry was “inactive”.

As for `CSc1oc(-c2cccs2)nc1S(=O)(=O)c1ccc(Br)cc1`, the Potency entry was “inactive”.
